Compound activity from PubChem.
In the library only some 1.8% were active in any assay of this set; here they are far more common.
Myeloid diff 2 = induction of myeloid progenitor differentiation, primary screen, cell-based, flow cytometry, MLPCN library. calls only at 10 µM. AID 624256, 2012. ER-HoxA9 myeloid progenitors, lysozyme-GFP differentiation. hit rate 1% among 360,000;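 active = normalized GFP-positive differentiation at or above the plate's own cutoff, the solvent-only control mean plus 3 SD; inconclusive = no clear call, values can overlap the other calls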;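 also: cells exposed to compound for four days before flow analysis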
ABCB6 inh 2 = ABCB6 transporter inhibitors, primary screen, K562-ABCB6 cells, flow cytometry, MLPCN library | hit rate 0.19% among 360,000 | fluorescence ratio to DMSO, % at 10 µM | ATP-binding cassette sub-family B member 6 (Homo sapiens), Q9NP58 | K562-ABCB6 porphyrin accumulation, 1 h; stronger effect = lower value | AID 602162, 2011;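 active = fluorescence ratio to DMSO below 75%, the collection mean minus 3 SD; inconclusive = too few cells collected in the well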;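 also: signal is porphyrin accumulated inside mitochondria; lower ratio means ABCB6 inhibition with less porphyrin fluorescence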
Target sequence (Q9NP58 whole entry, looked up): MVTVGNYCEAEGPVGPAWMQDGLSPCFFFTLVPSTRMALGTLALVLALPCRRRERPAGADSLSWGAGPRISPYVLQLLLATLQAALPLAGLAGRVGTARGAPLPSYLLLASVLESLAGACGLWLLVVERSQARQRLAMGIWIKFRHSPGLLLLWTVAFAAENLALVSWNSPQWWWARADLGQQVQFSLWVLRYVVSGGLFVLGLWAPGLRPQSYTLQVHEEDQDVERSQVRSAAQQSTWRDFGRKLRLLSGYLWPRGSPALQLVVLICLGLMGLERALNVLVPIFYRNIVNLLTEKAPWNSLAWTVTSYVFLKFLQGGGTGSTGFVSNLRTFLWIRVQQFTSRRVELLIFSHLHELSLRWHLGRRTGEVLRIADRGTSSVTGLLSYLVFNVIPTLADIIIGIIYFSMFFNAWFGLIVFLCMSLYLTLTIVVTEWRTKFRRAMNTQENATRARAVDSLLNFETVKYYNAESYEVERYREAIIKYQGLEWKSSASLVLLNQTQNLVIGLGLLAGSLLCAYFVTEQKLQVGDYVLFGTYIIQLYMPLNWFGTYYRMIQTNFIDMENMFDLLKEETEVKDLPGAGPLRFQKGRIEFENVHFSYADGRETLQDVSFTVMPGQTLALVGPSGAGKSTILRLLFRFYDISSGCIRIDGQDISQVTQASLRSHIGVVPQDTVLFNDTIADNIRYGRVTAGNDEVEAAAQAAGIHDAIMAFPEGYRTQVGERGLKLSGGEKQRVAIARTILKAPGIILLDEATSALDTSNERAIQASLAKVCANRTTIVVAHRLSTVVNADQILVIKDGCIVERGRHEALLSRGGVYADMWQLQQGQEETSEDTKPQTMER
Exocytosis inh = LAMP-1 surface exposure blockers, TALL-104 cells – cell-based, flow cytometry, MLPCN library, primary screen; TALL-104 LAMP-1 surface exposure; cells stimulated with thapsigargin and PMA; inhibition, % at 10 µM; hit rate 0.66% among 360,000; AID 651702, 2012;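 active = inhibition above about 55%, limit read from the data; inconclusive = no clear call, values can overlap the other calls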
Numbers stand for hits; n = inactive; u = inconclusive; x = no result given; + = active, no number.

SMILES	Myeloid diff 2	ABCB6 inh 2	Exocytosis inh
COc1ccc(C(=O)C[n+]2ccc3c(c2)nc(-c2cc(OC)c(OC)cc2OC)n3C)cc1	n	n	n
CCc1ccccc1NC(=O)C1CCN(S(C)(=O)=O)CC1	+	n	n
O=C1NC(=O)C2(C=C(c3ccccc3)C(O)(c3ccccc3)C2)N1 (centres undefined)	n	n	n
COc1ccc(C(=O)/C=C/c2ccc(N(C)C)cc2)c(OC)c1	+	n	n
COC(=O)c1ccc(CSc2ncn[nH]2)o1	n	n	n
COc1cc(/C=C(\C#N)c2nc(-c3cc4ccccc4oc3=O)cs2)ccc1O	+	n	n
COC(=O)Nc1ccc2c(c1)N(C(=O)CCCl)c1ccccc1S2	+	n	n
O=C(COC(=O)Cc1ccc(S(=O)(=O)N2CCOCC2)s1)Nc1ccccc1Cl	n	n	n
CCC(NS(=O)(=O)c1ccc(C)cc1)C(=O)N1CCOCCOCCOCCOCC1 (centres undefined)	n	n	n
COc1ccc(S(=O)(=O)n2nc(-n3c(C)ccc3C)c3c(F)cccc32)cc1OC	n	n	n
CCN(C(=O)Cn1c(=O)oc2cc(S(=O)(=O)N3CCCC3)ccc21)c1ccc(OC)cc1	n	n	n
CCCC(=O)NCC(c1cccs1)S(=O)(=O)c1ccc(Cl)cc1 (centres undefined)	+	n	n
O=C1c2ccccc2C2N1CCCN2C(=O)c1sc2ccccc2c1Cl (centres undefined)	n	n	n
O=C(/C=C/c1ccc(F)cc1)N1CC[C@@]2(O)CCCC[C@H]2C1	+	n	n
COc1cc2c(cc1OC)C(=O)C(c1ccc3c(c1)OCO3)CC2 (centres undefined)	n	n	n
Cc1cc(C)n(CCCNC(=O)C(C)(C)Oc2ccc(Cl)cc2)n1	n	n	n
CCCOc1ccc(/C=c2\sc3nc(-c4ccco4)nn3c2=O)cc1OCC	n	n	n
O=C(O)c1cc(-c2ccc3ccccc3c2)nc2ccc(F)cc12	+	n	n
CC1CCN(Cc2c(C(=O)N/N=C/c3cc(Br)ccc3O)nnn2-c2nonc2N)CC1	n	n	n
COc1cc(NC(=O)CCC(=O)N2CCN(S(=O)(=O)c3ccc(C)cc3)CC2)cc(OC)c1	n	n	n
COC(=O)[C@@]1(C(C)C)N=C(c2cc(OC)c(OC)c(OC)c2)[C@]2(O1)C(=O)N(Cc1ccc(OC)cc1)c1ccc(Br)cc12	n	n	n
CN1CCc2c(sc(NC(=O)c3ccc(S(=O)(=O)N4CCCCCC4)cc3)c2C(N)=O)C1	+	n	n
Cc1nc(SCC(=O)NCc2ccccc2)c2c(=O)n(C)c(=O)n(C)c2n1	n	n	n
O=C(NCc1cccnc1)/C(=C/c1ccc(-c2ccc(Cl)cc2)o1)S(=O)(=O)c1ccccc1	x	n	87
N#CC(C#N)=C1C=CC=CN1/C(=C\c1ccco1)C(=O)c1ccc(Br)cc1	u	n	86
SMILES	Myeloid diff 2	ABCB6 inh 2	Exocytosis inh
Nc1ccc2c3c(cccc13)-c1ccccc1-2	+	n	n
CCC(Oc1ccccc1)C(=O)Nc1ncc([N+](=O)[O-])s1 (centres undefined)	n	n	n
COc1ccc(C(=O)/C(=C\c2ccco2)N2C=CC=CC2=C(C#N)C#N)cc1	u	n	65
Cc1cccc(-n2ccc(=O)c(C(=O)Nc3ccc(S(=O)(=O)Nc4nccs4)cc3)n2)c1	+	n	n
O=C(CCn1c(=O)oc2cc(Cl)ccc21)Nc1ccc(N2CCOCC2)cc1	+	n	n
CC1CCCN(CCC(=O)c2ccc(Br)cc2)C1 (centres undefined)	n	n	n
CCOc1ccc(-c2n[nH]c(C)c2Oc2ccccc2OC)c(O)c1	n	n	n
CCc1ccc(OC)c(S(=O)(=O)Nc2ccc(Cc3ccncc3)cc2)c1	n	n	n
CC(C)C[C@H]1CN=C(Nc2ccccc2)N1CC1CCCC1	n	n	n
O=C1CC/C=C\C[C@@H](CC(=O)N(CCO)Cc2ccccc2)C(=O)NC[C@@H](c2ccccc2)O1	n	n	n
COc1ccccc1NC(=O)N(C)C[C@H]1Oc2ncc(C#CCN(C)C)cc2C(=O)N([C@H](C)CO)C[C@H]1C	n	n	n
C=CCN1CC(=O)N2Cc3[nH]c4ccccc4c3C[C@H]2C1=O	+	n	n
Nc1nnc(/C=C/c2ccccc2)s1	n	n	n
C#CCOCCOCCOCCNc1nc(N2CCN(C(=O)CCCCCCCCCCNC(=O)[C@H](CO)n3cc(CCCSC)nn3)CC2)nc(N2CCN(C(=O)CCCCCCCCCCNC(=O)[C@H](CO)n3cc(CCCSC)nn3)CC2)n1	n	74	n
O=C(Nc1ccc(Nc2ccccc2)cc1)c1ccc(Cl)c([N+](=O)[O-])c1	n	n	98.6
Cc1cc(=O)n2nc(N3CCCC(C(=O)NCCCN4C(C)CCCC4C)C3)sc2n1 (centres undefined)	n	n	n
CCCCOCCCN1CC(=O)N2C(C)c3[nH]c4ccccc4c3C[C@H]2C1=O (some centres undefined)	n	n	n
CC(=O)N1CCN(c2ccc(S(=O)(=O)N3CCOCC3)cc2[N+](=O)[O-])CC1	n	n	n
CCCSC1=C(C#N)C(c2cccs2)CC(=O)N1 (centres undefined)	n	n	90
Cc1c(C(=O)N(C)Cc2nc3ccccc3c(=O)[nH]2)oc2ccccc12	+	n	n
CC(=O)Nc1ccc(S(=O)(=O)N2CCC(c3nnc(-c4ccc(C)cc4)o3)CC2)cc1	n	n	n
Cc1ccc2c(c1)CCCN2S(=O)(=O)c1cccc(C(=O)Nc2ccccc2C(=O)O)c1	n	n	n
COC(=O)C1=C(C)N(Cc2ccco2)C(=O)/C1=C\c1ccc([N+](=O)[O-])cc1	n	n	92
CCOC(=O)CC1Sc2ccccc2NC1=O (centres undefined)	n	n	n
COc1ccccc1C(=O)NCCn1ccc2ccccc21	n	n	n
SMILES	Myeloid diff 2	ABCB6 inh 2	Exocytosis inh
COc1ccc(-n2cc(CNC(C)c3ccncn3)c(-c3cccc(F)c3)n2)cc1 (centres undefined)	n	n	n
Cc1cc(C)c(-c2csc(NC(=O)/C=C/c3cccs3)n2)c(C)c1	+	n	n
CCOC(=O)c1cc(-c2ccccc2)sc1NC(=O)C(C)(C)C	n	n	n
CC(C)NC(=O)Cn1cnc2c1c(=O)n(C)c(=O)n2C	n	n	n
CC1CCCN(S(=O)(=O)c2ccc(NC(=O)C3CCN(C(=O)c4ccco4)CC3)cc2)C1 (centres undefined)	n	n	n
CN1C[C@@H]2[C@@H]3C(=O)N(C)C(=O)[C@@H]3[C@](Cc3ccccc3)(C1=O)N2C(=O)c1ccccc1	+	n	n
O=C(/C(=C/O)N=Nc1cccc(C(F)(F)F)c1)c1ccccc1	n	n	n
CN(Cc1ccccc1)C(=O)c1ccc(NC(=O)C2CCN(C(=O)OC(C)(C)C)CC2)cc1	n	n	n
CN(C)CCCN(C(=O)CCS(=O)(=O)c1ccccc1)c1nc2cc3c(cc2s1)OCO3	x	n	n
O=C(Nc1ccccc1)SC1CCCCC1	n	n	n
Cc1c(C(=O)NCc2ccc(Cl)c(Cl)c2)sc(=O)n1Cc1ccc(S(=O)(=O)N(C)C)cc1	u	n	n
CC1(C(=O)Nc2cccc(OC(F)(F)F)c2)Cc2c(-c3ccc(C(N)=O)cc3)ccnc2O1 (centres undefined)	n	n	n
